# Measured values published in PubChem BioAssay.
# Experiments:
# [1] = system: Human papillomavirus type 1a protein E7 (residues 44-93); assay: HPV1a E7 fragment binders on microarrays, primary screen, biochemical, small-molecule microarray, residues 44-93, 635 nm fluorescence (AID 1108); settings: small-molecule microarray binding, fluorescence 635 nm; higher = more signal;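 also: E7 fragment applied at 1 µg/mL in TBST for 1 h at 4 C; score combines spot fluorescence with its signal to noise ratio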
# [2] = modulators of HCV replicon luciferase signal, primary screen, HCV replication inhibitor project, Huh7 cells, luciferase reporter (AID 1109); settings: 48 h, higher = more signal;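 also: huh7 hepatoma cells harbouring a luciferase neomycin HCV replicon reporter; luciferase luminescence as measure of HCV replicon replication; test concentration not given here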
# [3] = target: Left-right determination factor 2 (Homo sapiens) (UniProt O00292); assay: LEFTY2 binders on small-molecule microarrays, primary screen, biochemical, small-molecule microarray, 635 nm fluorescence scan (AID 1110); settings: LEFTY2 binding, higher = more signal
# Left-right determination factor 2 (Homo sapiens), sequence (O00292 whole entry, looked up): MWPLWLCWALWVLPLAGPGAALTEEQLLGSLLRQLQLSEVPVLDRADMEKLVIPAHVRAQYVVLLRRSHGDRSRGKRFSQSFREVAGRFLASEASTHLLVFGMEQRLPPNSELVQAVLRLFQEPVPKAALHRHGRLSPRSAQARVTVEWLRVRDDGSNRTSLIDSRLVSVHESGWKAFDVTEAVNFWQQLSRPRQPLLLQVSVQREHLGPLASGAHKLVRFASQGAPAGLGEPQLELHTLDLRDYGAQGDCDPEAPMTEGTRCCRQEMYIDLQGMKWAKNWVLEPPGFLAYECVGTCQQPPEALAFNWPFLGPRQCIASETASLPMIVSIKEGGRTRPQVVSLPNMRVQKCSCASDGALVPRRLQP
# [4] = target: Calmodulin-1 (Homo sapiens) (UniProt P0DP23); assay: CALM1 binders on microarrays, EGTA buffer, profiling panel, biochemical, small-molecule microarray, Cy5-labelled CALM1 (AID 1111); settings: Cy5-CALM1 binding fluorescence, higher = more signal;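 also: labelled calmodulin applied in Tris saline Tween buffer holding calcium plus EGTA and DTT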
# [5] = target: Calmodulin-1 (Homo sapiens) (UniProt P0DP23); assay: calcium-bound CALM1 binders on microarrays, profiling panel, artefact control for SMM control-protein annotation, biochemical, small-molecule microarray, Cy5-labelled CALM1, plus calcium (AID 1112); settings: Cy5-CALM1 binding fluorescence, higher = more signal;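 also: score merges spot fluorescence with signal to noise from triplicate slides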
# [6] = small-molecule microarray binders of probe aWnt5a, primary screen, biochemical, biotinylated probe, 635/667 nm fluorescence (AID 1113); settings: higher = more signal;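 also: score merges 667 nm fluorescence intensity with signal-to-noise per printed feature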
# [7] = small-molecule microarray binders of probe aShh, primary screen, biochemical, biotinylated probe, 635/667 nm fluorescence (AID 1114); settings: higher = more signal;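 also: probe is biotin-labelled aShh protein from a stem cell growth factor screen; measures binding of labelled protein to compounds printed on the slide; score merges feature fluorescence at 667 nm with signal-to-noise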
# [8] = small-molecule microarray binders of probe aNog, primary screen, biochemical, biotinylated probe, 635/667 nm fluorescence (AID 1115); settings: higher = more signal;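 also: probe is biotinylated aNog protein used at 0.15 µg/mL for 1 h at 4 C; z-score combines 667 nm fluorescence of each spot with its signal to noise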
# [9] = target: Torsin-1A-interacting protein 1 (Homo sapiens) (UniProt Q5JTV8); assay: LAP1 binders from COS7 cell lysate, primary screen, small-molecule microarray, 635/667 nm fluorescence (AID 1116); settings: COS7-hLAP1 lysate binding, 635 nm fluorescence, higher = more signal
# Torsin-1A-interacting protein 1 (Homo sapiens), sequence (Q5JTV8 whole entry, looked up): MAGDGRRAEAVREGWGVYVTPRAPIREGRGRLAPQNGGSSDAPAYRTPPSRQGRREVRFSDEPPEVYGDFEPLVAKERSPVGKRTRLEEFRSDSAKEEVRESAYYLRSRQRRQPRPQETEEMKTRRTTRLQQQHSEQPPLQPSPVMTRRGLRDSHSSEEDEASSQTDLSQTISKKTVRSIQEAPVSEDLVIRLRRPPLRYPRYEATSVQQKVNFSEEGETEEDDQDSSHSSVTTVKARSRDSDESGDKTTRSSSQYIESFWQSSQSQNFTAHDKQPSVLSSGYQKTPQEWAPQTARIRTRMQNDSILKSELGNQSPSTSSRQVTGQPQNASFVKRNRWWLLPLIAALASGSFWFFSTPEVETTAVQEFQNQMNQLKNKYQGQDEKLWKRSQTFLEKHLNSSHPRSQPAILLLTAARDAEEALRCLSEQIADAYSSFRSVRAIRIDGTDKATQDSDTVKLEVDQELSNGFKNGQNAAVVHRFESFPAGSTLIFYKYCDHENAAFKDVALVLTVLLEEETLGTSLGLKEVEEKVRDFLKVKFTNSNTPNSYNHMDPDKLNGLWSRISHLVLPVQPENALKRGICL
# [10] = target: Alpha-bungarotoxin (Bungarus multicinctus) (UniProt P60615); assay: alpha-bungarotoxin binders on microarray, profiling panel, artefact control for SMM control protein annotation, biochemical, small-molecule microarray, Alexa647 label, 635/667 nm fluorescence (AID 1117); settings: alpha-BTX-A647 binding fluorescence, higher = more signal
# Alpha-bungarotoxin (Bungarus multicinctus), sequence (P60615 whole entry, looked up): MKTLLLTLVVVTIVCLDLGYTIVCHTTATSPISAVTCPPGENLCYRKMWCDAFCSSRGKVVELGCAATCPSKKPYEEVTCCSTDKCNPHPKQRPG
SMILES,composite z-score [1],z-score [2],composite z-score [3],composite z-score [4],composite z-score [5],composite z-score [6],composite z-score [7],composite z-score [8],composite z-score [9],composite z-score [10]
CN1C(=O)C2C=CC(C(O)c3ccc([N+](=O)[O-])cc3)N(Nc3ccccc3)C2C1=O (stereo not given),1.41,0.514,-0.258,2.04,0.843,0.0968,1.01,1.53,0.0788,1.44
C=CC[C@H](OC(=O)Nc1ccc(SC)cc1)c1ccc(O)c(F)c1,-0.419,0.599,-0.722,-0.652,-0.328,-0.147,-0.0709,-0.267,1.82,-0.165
CC(C)(C)OC(=O)CC[C@@]1(C(=O)N2CCOCC2)N=C(c2ccc(OCCCO)cc2)O[C@@H]1c1ccccc1CN=[N+]=[N-],1.46,0.265,0.0254,2.04,0.742,0.281,0.0875,2.13,3.31,0.986
CC(C)N1C(=O)[C@@]2(Cc3ccccc31)c1ccccc1C(=O)N(Cc1ccccc1C(F)(F)F)[C@H]2c1ccc(CO)cc1,0.845,-0.329,-0.0311,-0.157,-0.0481,0.0607,-0.09,-0.0247,0.289,-0.0261
C=CCOC(=O)[C@H]1[C@@H]2C(=O)O[C@@H](c3ccccc3)[C@@H](c3ccccc3)N2[C@@H](c2ccc(OCCOC(=O)[C@@H]3C[C@@H]4C(=O)N[C@@H](Cc5ccccc5)C(=O)N4[C@@H]3c3ccc(O)cc3)cc2)[C@]12C(=O)Nc1ccc(I)cc12,1.27,-1.64,0.898,0.367,0.242,-0.152,-0.154,-0.432,-0.164,0.875
COc1ccc([Si](C)(C)[C@H]2[C@H](CCO)O[C@@]3(C(=O)N(Cc4ccccc4)c4ccc(NC(=O)[C@H](C)O)cc43)[C@@H]2C)cc1,1.37,-5.05,0.424,0.362,0.195,0.026,-0.138,0.514,0.795,0.627
COC(=O)C1=CC(CCCO)=CC(c2ccc(CN3CCCC3)cc2)N(C)C=C1C(=O)OC (stereo not given),1.3,-0.979,0.0465,1,0.316,0.002,0.582,0.776,1.66,0.57
C=C(C(=O)CC[C@H](OC(=O)c1ccccc1-c1ccccc1C(=O)O)c1ccc(OCCO)cc1)C(C)C,1.38,-1.26,0.0164,0.275,-0.37,0.204,0.0639,1.14,0.735,0.971
Cc1c(NC(=O)/C(C#N)=C/C=C/c2ccc([N+](=O)[O-])cc2)c(=O)n(-c2ccccc2)n1C,0.572,-1.71,0.328,1.97,0.72,-0.0792,-0.0769,0.457,1.37,1.13
COCCOC(=O)N1C(=O)[C@@]2(c3ccccc31)[C@H](C(=O)Nc1nc3ccccc3s1)[C@H]1C(=O)O[C@H](c3ccccc3)[C@H](c3ccccc3)N1[C@@H]2c1ccccc1OCCO,1.41,-1.83,0.146,1.51,0.476,-0.0685,-0.225,0.36,0.429,1.72
C=C(CCCC)/C(=C/C[C@@H](OC(C)=O)c1cccc(OCCO)c1)c1cc(C(=O)OC)ccc1OC,0.364,-2.02,-0.227,-0.405,-0.788,-0.119,0.111,-0.18,0.714,0.621
COc1cc2c(cc1OC)CN(C(=O)[C@@H]1[C@H]3C(=O)O[C@H](c4ccccc4)[C@H](c4ccccc4)N3[C@H](c3ccc(O)cc3)[C@@]13C(=O)Nc1ccc(C#CC4=CCCCC4)cc13)CC2,0.244,-1.49,0.512,1.07,0.319,0.0044,-0.011,0.14,0.635,0.891
COCCCNC(=O)[C@]1(Cc2ccccc2N=[N+]=[N-])N=C(c2ccc(OCCCO)cc2)O[C@@H]1c1ccccc1,0.565,-1.69,-0.263,2.24,0.908,-0.118,0.0638,-0.661,1.69,2.32
O=C1c2ccccc2[C@@]2(Cc3ccccc3N(CC(F)(F)F)C2=O)[C@H](c2ccc(CO)cc2)N1Cc1ccccc1,-0.143,-1.22,0.2,-0.469,0.457,0.0371,0.0178,-0.238,-0.131,-0.0056
COC(=O)[C@@]1(Cc2ccc(F)cc2)[C@H]2c3cc(C(=O)N4CCCC4)n(CCSCCO)c3C[C@H]2CN1C(=O)c1ccccc1,1.2,-1.24,-0.721,1.34,0.318,0.0914,1.08,1.56,0.403,0.566
